# Results taken from the supplement of paper PMC6555819.
# Key:
# Experiment in all cases: PBM binding z-score (relative to random genomic background probes); higher = stronger binding; sequences stand for … in GC…GCGATTGACAGCGTAGAATGAAGG
# [1] = tested on: FXR:RXRa (NR concentration 270 nM, RXRa partner concentration 90 nM)
# Outline: (§1)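 Each nuclear receptor dimer, without ligand, was incubated for 1 h on custom Agilent 4×180K protein-binding microarrays. Binding was detected with antibodies against each partner (one per run), and scanned fluorescence was regression-normalized. The binding z-scores are referenced to random human genomic background probes.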
# [2] = tested on: LXRa:RXRa (NR concentration 270 nM, RXRa partner concentration 90 nM)
# Outline: as §1
# [3] = tested on: LXRa homodimer (NR concentration 270 nM)
# Outline: as §1
# [4] = tested on: LXRb:RXRa (NR concentration 270 nM, RXRa partner concentration 90 nM)
# Outline: as §1
# [5] = tested on: LXRb homodimer (NR concentration 270 nM)
# Outline: as §1
# [6] = tested on: PPARa:RXRa (NR concentration 270 nM, RXRa partner concentration 90 nM)
# Outline: as §1
# [7] = tested on: PPARg:RXRa (NR concentration 180 nM, RXRa partner concentration 90 nM)
# Outline: as §1
# [8] = tested on: PPARg:RXRa 270nM:90nM, anti-RXR (NR concentration 270 nM, RXRa partner concentration 90 nM)
# Outline: as §1
# [9] = tested on: PPARg:RXRa 30nM:10nM, anti-RXR (NR concentration 30 nM, RXRa partner concentration 10 nM)
# Outline: as §1
# [10] = tested on: PPARg:RXRa 90nM:30nM, anti-RXR (NR concentration 90 nM, RXRa partner concentration 30 nM)
# Outline: as §1
# [11] = tested on: PPARg:RXRa DBDmut IVT, anti-RXR (DBD mutation: RXRa K156A/R161A, NR concentration 270 nM, RXRa partner concentration 90 nM)
# Outline: as §1
# [12] = tested on: PPARg:RXRa IVT, anti-PPARg (NR concentration 270 nM, RXRa partner concentration 90 nM)
# Outline: as §1
# [13] = tested on: PPARg DBDmut:RXRa IVT, anti-PPARg (DBD mutation: PPARg1 K132A/R137A, NR concentration 270 nM, RXRa partner concentration 90 nM)
# Outline: as §1
# [14] = tested on: PPARg DBDmut IVT, anti-PPARg (DBD mutation: PPARg1 K132A/R137A, NR concentration 270 nM)
# Outline: as §1
# [15] = tested on: PPARg homodimer (NR concentration 180 nM)
# Outline: as §1
# [16] = tested on: PXR:RXRa (NR concentration 270 nM, RXRa partner concentration 90 nM)
# Outline: as §1
# [17] = tested on: PXR homodimer (NR concentration 270 nM)
# Outline: as §1
# [18] = tested on: RARa:RXR (NR concentration 270 nM, RXRa partner concentration 90 nM)
# Outline: as §1
# [19] = tested on: RARa homodimer (NR concentration 270 nM)
# Outline: as §1
# [20] = tested on: RARb:RXRa (NR concentration 270 nM, RXRa partner concentration 90 nM)
# Outline: as §1
Sequence,PBM binding z-score [1],PBM binding z-score [2],PBM binding z-score [3],PBM binding z-score [4],PBM binding z-score [5],PBM binding z-score [6],PBM binding z-score [7],PBM binding z-score [8],PBM binding z-score [9],PBM binding z-score [10],PBM binding z-score [11],PBM binding z-score [12],PBM binding z-score [13],PBM binding z-score [14],PBM binding z-score [15],PBM binding z-score [16],PBM binding z-score [17],PBM binding z-score [18],PBM binding z-score [19],PBM binding z-score [20]
GATACAGGGTCAGCTAGAGGCCAGAGTTTGGAAA,4.24,2.73,-0.116,2.49,-0.678,4.08,3.23,3.01,0.716,2.22,1.39,2.54,0.152,-1.06,3.41,3.41,0.149,4.26,0.417,4.06
ATCGAAAGGTCGGGAGGTGAGTATACAGAAAGGC,2.88,2.4,0.589,2.36,0.968,3.64,2.22,2.42,0.864,1.44,0.224,1.47,2.2,1.16,1.74,2.12,0.567,2.81,1.38,3.48
GTACCAAGGTGAATAGGACGTTGATGAGTAGGCG,0.0663,-0.214,0.103,-0.344,-0.664,0.537,1.07,0.126,0.338,0.55,1.26,1.93,0.467,0.284,0.583,-0.246,-0.00267,-0.0237,0.381,1.14
GCTGCTAGGTCAGGTTGGTCACCTAACGGGTACG,1.01,0.907,-0.299,0.43,-0.281,1.56,0.627,1.15,-0.264,0.22,2.48,2.8,-1.27,-1.36,0.888,0.48,-0.213,1.27,0.0555,3.39
TCTTGTAGATCAAGAGAGGTTAAGAAAGTGCGCT,0.516,3.28,0.0219,1.46,-0.672,1.44,-0.217,1.2,2.19,1.72,0.899,0.319,-0.033,-0.382,-0.0736,2.95,0.139,1.6,-0.753,0.635
CCTACTGTGCCAAGGTCATTGATCAGTCAAAGCA,3.24,3.74,1.67,3.26,0.681,4.05,3.18,3.78,1.24,2.83,3.52,3.07,-0.148,0.41,2.81,3.87,1.91,3.76,1.37,3.28
TCGTATAGGTAAATGCTAGGTGAAAGTCCGATCT,0.843,0.876,0.236,0.653,0.0986,0.931,0.156,1.84,3.04,2.54,2.09,1.21,0.00787,0.782,0.833,0.373,-0.198,0.889,0.867,0.432
